TbPYK inhibitor: qHTS of Trypanosoma Brucei Inhibitors | Potency, µM (top dose mostly 76.8 µM), for the others: at the top dose activity, negative = inhibition, most hits filed as inhibitors | 410,000 tested, 0.12% active | TbPYK enzyme, Kinase-Glo Plus ATP luminescence, 45 min | pyruvate kinase (Trypanosoma brucei), Q57TT1; active means well fitted curve in the direction sought with a large enough effect; inconclusive means small, poorly fitted or top-dose-only effect, or another doubt; inactive means no such curve, though single readings can be large; an effect the other way counts as inactive or inconclusive; further: potency means the concentration at half of the fitted maximal effect; on the % scale 0 is the no-effect control and ±100 the full control effect; nearly all actives have a fitted effect of over 50% in size
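Readout: single end-point luminescence (Kinase-Glo Plus, 10 min). Reaction conditions were TbPYK/substrate plus 130 uM ADP, 45 min at RT, pH 7.2 TEA buffer. No-enzyme wells served as controls, and data were normalized before concentration-response fitting.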
SARS PLP yeast: qHTS of Yeast-based Assay for SARS-CoV PLP | S. cerevisiae expressing SARS-CoV PLpro, growth rescue | Potency, µM (titrated, usually from 32.9 µM), inactives show at the highest dose activity, positive = growth rescue, usual class: activators | 330,000 tested, 0.19% active | AID 485353, 2010; further: potency means the concentration at half of the fitted maximal effect; 0% is about no effect; nearly all actives have a fitted effect of over 55% in size
Shiga toxin inh: A qHTS for Small Molecule Inhibitors of Shiga Toxin | Vero cells, Shiga toxin protein synthesis inhibition reporter | inhibition, % at 38.7 µM | 290,000 tested, 9.2% active; in the data active means inhibition mostly above about 28%, no sharp cut-off; inactive means mostly below about 43%; further: 0% is about no effect
CHX counter: Cycloheximide Counterscreen for Small Molecule Inhibitors of Shiga Toxin | cell reporter, cycloheximide protein synthesis inhibition counterscreen | max response, % | 300,000 tested, 12% active; in the data active means max response mostly above about 13%, no sharp cut-off; inactive means mostly below about 14%; further: read at 38.3 µM for the half of the compounds with a filed dose; 0% is about no effect
NS1 inh: qHTS Assay for Inhibitors of Influenza NS1 Protein Function; Potency, µM (doses to about 46.1 µM), inactives show top-dose activity, positive = more growth; 270,000 tested, 0.4% active; further: potency means the concentration at half of the fitted maximal effect; actives are rising curves; nearly all actives have a fitted effect of over 50% in size
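Read-out: OD600 growth recovery of NS1-expressing budding yeast. Cells grown overnight at 30C in -URA glucose medium, washed, resuspended and diluted 1:100 in 2% galactose assay medium, pH 6.0. Same strain lacking NS1 served as positive control.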
LmPK inhibitor: qHTS Assay for Inhibitors of Leishmania Mexicana Pyruvate Kinase (LmPK); purified LmPK, Kinase-Glo ATP luminescence, 1 h; 290,000 tested, 0.37% active; AID 1721, 2009; Potency, µM (series often up to 57.5 µM), for inactives: top-dose activity change, negative = inhibition, actives largely listed as inhibitors; Q27686; active means well fitted curve in the direction sought with a large enough effect; inconclusive means small, poorly fitted or top-dose-only effect, or another doubt; inactive means no such curve, though single readings can be large; an effect the other way counts as inactive or inconclusive; further: potency means the concentration at half of the fitted maximal effect; on the % scale 0 is the no-effect control and ±100 the full control effect
Target sequence (Q27686 whole entry, looked up): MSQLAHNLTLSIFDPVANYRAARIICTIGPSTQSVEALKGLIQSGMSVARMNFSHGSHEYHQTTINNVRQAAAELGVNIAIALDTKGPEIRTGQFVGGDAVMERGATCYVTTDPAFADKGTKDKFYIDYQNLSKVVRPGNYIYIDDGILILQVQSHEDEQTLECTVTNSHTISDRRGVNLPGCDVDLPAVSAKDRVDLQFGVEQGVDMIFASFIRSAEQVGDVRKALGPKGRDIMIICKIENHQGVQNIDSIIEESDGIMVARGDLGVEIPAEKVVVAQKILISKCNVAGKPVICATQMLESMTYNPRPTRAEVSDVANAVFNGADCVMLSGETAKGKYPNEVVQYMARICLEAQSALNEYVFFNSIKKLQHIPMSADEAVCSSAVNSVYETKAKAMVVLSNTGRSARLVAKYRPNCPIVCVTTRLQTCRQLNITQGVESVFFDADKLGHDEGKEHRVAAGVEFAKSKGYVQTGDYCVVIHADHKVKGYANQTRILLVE
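0.1 nM LmPK, 0.5 mM PEP, 0.1 mM ADP; 50 mM imidazole pH 7.2, 7 mM MgCl2, 50 mM KCl; 1 h RT. Kinase-Glo luminescence readout, normalized to no-enzyme (full inhibition) and uninhibited wells.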
* = called active by the depositor; ? = inconclusive; nt = no result shown; + = active, no number; [ ] = another dose, or the depositor's remark. This excerpt belongs to a sample that is enriched for hits. Unless noted, the call rests on the fitted dose curve.

SMILES	TbPYK inhibitor	SARS PLP yeast	Shiga toxin inh	CHX counter	NS1 inh	LmPK inhibitor
Cc1ccc2[nH]c(C(=O)N3CCCCC3)cc2c1	-9%	-1%	nt	26*	-11%	1%
CCOC(=O)c1c(C)oc2nc(C)nc(N3CCN(c4ccc(C(C)=O)cc4)CC3)c12	0%	nt	nt	nt	nt	nt
O=C(NCC(c1ccco1)S(=O)(=O)c1cccs1)c1c(F)cccc1F (stereo unspecified)	0%	nt	nt	nt	nt	nt
CC(C)n1c(/N=C/c2c[nH]c3ccccc23)nc2ccccc21	-11%	-3%	45	20*	-4%	1%
N#Cc1ccc(/C=N/NC(=O)c2cc(-c3cccs3)nc3ccccc23)cc1	8%	-19%	27	22*	-20%	2%
O=C(CNCc1ccccc1)NC1C2CC3CC(C2)CC1C3 (stereo unspecified)	-21%	1%	nt	14*	-12%	31%
CNC(C)C(=O)NC(C(=O)N1CCCC1C(=O)Nc1ccc2ncccc2c1)C(C)C (stereo unspecified)	3%	-5%	nt	nt	nt	nt
Cc1ccccc1-c1noc(-c2ccccc2C(=O)NCc2ccco2)n1	-11%	-1%	60*	18*	-4%	2%
O=C(O)c1ccc(N/N=C/c2ccc(-c3cc(Cl)ccc3Cl)o2)cc1	-11%	-9%	112*	81*	2%	6%
C(=N\Nc1ncnc2ccccc12)/c1ccccc1	-1%	2%	71*	24*	nt	-6%
COC1=C(NCc2ccc3c(c2)OCO3)C(=O)C(OC)=C(NCc2ccc3c(c2)OCO3)C1=O	-8%	nt	nt	nt	nt	nt
CCOc1ccc(-n2c(=O)c3c(C)c(C)sc3n(Cc3cc(=O)n4cc(Cl)ccc4n3)c2=O)cc1	-4%	nt	nt	nt	nt	nt
C=C1C(=O)OC2CC3(C)OC3CCC(C)=CC(OC(C)=O)C12 (stereo unspecified)	-13%	nt	nt	nt	nt	nt
O=C(Nc1ccc(F)cc1)c1csc(Cc2ccccc2)n1	-1%	-6%	104*	55*	nt	-4%
COCC1CCCCN1C(=O)c1ccc2oc(CCc3ccccc3)nc2c1 (stereo unspecified)	2%	0%	94*	37*	-9%	11%
CC(=O)c1cccc(-c2ccnc3c2CC(C(=O)Nc2cccc(OC(F)(F)F)c2)O3)c1 (stereo unspecified)	4%	nt	nt	nt	nt	nt
COc1ccc(NC(=O)C(OC(=O)c2cnccn2)c2ccccc2)cc1Cl (stereo unspecified)	-1%	1%	53	17*	11%	-9%
COc1ccc(Cl)cc1NC(=O)CN(c1cc(C)cc(C)c1)S(=O)(=O)c1c(C)n[nH]c1C	1%	nt	nt	nt	nt	nt
C/C(=N\NC(=O)c1ccccn1)c1ccc(C(=O)O)s1	nt	1%	74*	45*	0%	16µM*
COc1cc(Br)c(C2CC(=O)Nc3cc(OC)c(OC)c(OC)c32)cc1OC (stereo unspecified)	-3%	nt	nt	nt	nt	nt
C/C(=N\Nc1cccc(C(=O)O)c1)c1cc2ccccc2o1	1%	-7%	198*	71*	nt	0%
CC1CCCC(NC(=O)C2CCN(S(=O)(=O)c3cnc[nH]3)CC2)C1C (stereo unspecified)	0%	3%	-5	-4	3%	2%
Cc1c(C(=O)NCc2ccccc2)sc2nc3n(c(=O)c12)CCCCC3	2%	nt	nt	nt	nt	nt
COc1ccc(CNC(=O)COc2cc(=O)n(C)c3ccccc23)cc1	-12%	-5%	17	-9	nt	-4%
COc1cccc(CNC(=O)c2cc(S(=O)(=O)N3CCCCCC3)cn2C)c1	6%	nt	nt	nt	nt	nt
SMILES	TbPYK inhibitor	SARS PLP yeast	Shiga toxin inh	CHX counter	NS1 inh	LmPK inhibitor
Cc1ccc(C(=O)/C=C/Nc2cccc(O)c2)cc1	-18%	-21%	-4	9.7*	-12%[9.22 µM]	?
Cc1ccsc1C(=O)N1CCCC(CO)(Cc2ccccc2)C1 (stereo unspecified)	2%	2%	38	22*	-15%	11%
O=C(NNc1c(Cl)cccc1Cl)c1cccs1	-7%	-2%	-9	10	0%	1%
Cc1ccc2nc(-c3ccc(NC(=O)COC(=O)c4ccc([N+](=O)[O-])o4)cc3)sc2c1	-2%	1%	91*	53*	-8%	-1%
Cc1ccccc1OCCNc1ccc(C(F)(F)F)cc1[N+](=O)[O-]	-8%	-11%	49	20*	-11%	-9%
Cc1c(C(=O)NCc2ccccc2C(F)(F)F)sc(=O)n1Cc1ccc(Cl)c(Cl)c1	-10%	nt	nt	nt	nt	nt
COCCn1cnc2c1c(=O)n(CC(=O)c1ccc3c(c1)OCCO3)c(=O)n2Cc1ccccc1	-8%	-1%	19	9.7*	?	8%
CCn1cc(Cl)c(C(=O)Nc2ccc3c(c2)OCCO3)n1	-8%	-3%	168*	44*	nt	?
COc1ccc(OC)c(S(=O)(=O)Nc2ccc(O)c3ccccc23)c1	?	-46%	35*	26*	4%	-1%
COc1ccc(OC)c(/C=N/OC(=O)Nc2ccc(Cl)cc2)c1	7%	-11%	11	4	nt	-2%
O=C(OCCNc1ccc(C(F)(F)F)cc1[N+](=O)[O-])c1cc2ccccc2oc1=O	0%	-1%	2	18*	0%	0%
COc1ccc(N(CC(=O)NC2CCCC2)C(=O)Cn2nnc(-c3ccc(F)cc3)n2)cc1	0%	2%	-5	-4	-9%	0%
C/C(=N\Nc1ccc(Cl)c(C(=O)O)c1)c1ccccn1	0%	-4%	138*	94*	5%	2%
COc1ccccc1CNC(=O)c1ccc(N2CCCC2)c(NC(=O)NCc2ccccc2)c1	-6%	nt	nt	nt	nt	nt
O=C(c1ccco1)N1CCN(C(c2ccc(Cl)cc2)c2nnnn2Cc2ccccc2)CC1 (stereo unspecified)	4%	18%	15	13*	6%[9.22 µM]	4%
Cc1ccsc1/C=N/NC(=S)NCCc1ccccc1	-5%	-7%	31*	32*	nt	6%
Brc1ccc(-c2cn3ccccc3n2)cc1	-8%	-4%	52*	35*	-53%	-30%
COc1ccccc1NC(=O)Cc1c(F)cccc1Cl	-2%	24%	-11	-7	1%	5%
COC(=O)c1ccc(C(=O)OC)c(N)c1	nt	3%	17	13	-11%	-13%
COc1ccc(-c2oc3cc(OC(C)=O)cc(OC(C)=O)c3c(=O)c2OC)cc1	-4%	nt	nt	nt	nt	nt
CC(=O)N1N=C(c2ccco2)CC1c1ccc(C)cc1 (stereo unspecified)	-11%	4%	20	-4	20%	-2%
C[C@H](N)c1nnc(SCC(=O)N(C)C)o1	-13%	-1%	17	17*	14%	-3%
Cc1ccc(NC(=O)CCCn2c(=O)c3cccn3c3ccccc32)cc1C	-1%	nt	nt	nt	nt	nt
Cc1ccc(C(=O)CC(=O)c2cccc(F)c2)c(O)c1	3%	-3%	77*	36*	-80%	1%
COC(=O)c1ccccc1NC(=O)c1ccc(F)cc1F	nt	nt	-7	10	nt	nt
